Measured values as given in the supplement of paper PMC9694430.
Counter-ions that a name gives are not always drawn.

Experiments:
Assay in all cases: thermal shift delta Tm vs DMSO control; higher = stronger stabilization (binding)
Settings in all cases: 12.5 µM; protein concentration 2 µM
LOC_OS01G01410-cb001 = test system: LOC_OS01G01410-cb001
In short: (§1)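 Heating from 25°C to 95°C at 0.05°C/s, fluorescence was recorded for 19.5 μl wells of 2 μM E. coli-expressed, purified rice kinase domain in 100 mM potassium phosphate pH 7.5, 150 mM NaCl, 10% glycerol and 5 × SYPRO Orange with compound in DMSO. Boltzmann fits gave melting temperatures for this differential scanning fluorimetry assay. The shift reported is the mean of three replicates against the DMSO-only protein.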

LOC_OS01G02750-cb003 = test system: LOC_OS01G02750-cb003
In short: as §1

LOC_OS01G10900-cb004 = test system: LOC_OS01G10900-cb004
In short: as §1

LOC_OS01G13800-cb001 = test system: LOC_OS01G13800-cb001
In short: as §1

LOC_OS01G14860-cb001 = test system: LOC_OS01G14860-cb001
In short: as §1

LOC_OS01G21960-cb002 = test system: LOC_OS01G21960-cb002
In short: as §1

LOC_OS01G39600-cb002 = test system: LOC_OS01G39600-cb002
In short: as §1

LOC_OS01G48390-cb002 = test system: LOC_OS01G48390-cb002
In short: as §1

LOC_OS01G51400-cb002 = test system: LOC_OS01G51400-cb002
In short: as §1

LOC_OS01G52050-cb004 = test system: T1, LOC_OS01G52050-cb004
T1 sequence (whole entry): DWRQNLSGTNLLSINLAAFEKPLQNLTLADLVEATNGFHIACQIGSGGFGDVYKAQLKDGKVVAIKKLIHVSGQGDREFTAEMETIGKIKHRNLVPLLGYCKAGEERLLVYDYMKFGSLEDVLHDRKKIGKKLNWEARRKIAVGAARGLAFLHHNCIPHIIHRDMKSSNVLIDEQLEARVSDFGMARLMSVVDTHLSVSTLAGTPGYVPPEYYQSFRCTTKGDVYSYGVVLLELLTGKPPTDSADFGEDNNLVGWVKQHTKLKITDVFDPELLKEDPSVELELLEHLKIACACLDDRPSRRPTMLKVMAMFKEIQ
In short: as §1
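Note: purified Escherichia coli-expressed rice kinase domain construct.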

SMILES	thermal shift delta Tm (LOC_OS01G01410-cb001)	thermal shift delta Tm (LOC_OS01G02750-cb003)	thermal shift delta Tm (LOC_OS01G10900-cb004)	thermal shift delta Tm (LOC_OS01G13800-cb001)	thermal shift delta Tm (LOC_OS01G14860-cb001)	thermal shift delta Tm (LOC_OS01G21960-cb002)	thermal shift delta Tm (LOC_OS01G39600-cb002)	thermal shift delta Tm (LOC_OS01G48390-cb002)	thermal shift delta Tm (LOC_OS01G51400-cb002)	thermal shift delta Tm (LOC_OS01G52050-cb004)
Cc1csc(-c2nnc(Nc3ccc(Oc4ncccc4-c4ccnc(N)n4)cc3)c3ccccc23)c1	1.65 °C	0.49 °C	0.46 °C	0.28 °C	0.97 °C	1.99 °C	1.72 °C	1.04 °C	0.22 °C	1.54 °C
COc1cc2ncnc(Nc3ccc(F)c(Cl)c3)c2cc1OCCCN1CCOCC1 [Gefitinib (ZD1839)]	1.27 °C	0.13 °C	3.7 °C	0.4 °C	0.18 °C	-0.07 °C	1.46 °C	2.87 °C	0.02 °C	0.77 °C
CNC(=O)c1cc(Oc2ccc(NC(=O)Nc3ccc(Cl)c(C(F)(F)F)c3)c(F)c2)ccn1 [Regorafenib (BAY 73-4506)]	2.09 °C	0.82 °C	0.16 °C	0.79 °C	2.04 °C	0.87 °C	0.21 °C	0.48 °C	0.2 °C	0.67 °C
Cc1ccc([N+](=O)[O-])cc1S(=O)(=O)N(C)/N=C/c1cnc2ccc(Br)cn12	1.6 °C	11.6 °C	7.32 °C	0.52 °C	8.02 °C	3.8 °C	1.85 °C	1.1 °C	0.2 °C	11.7 °C
COCC(=O)NC/C=C/c1ccc2ncnc(Nc3ccc(Oc4ccc(C)nc4)c(C)c3)c2c1	1.96 °C	0.21 °C	0.42 °C	0.2 °C	0.11 °C	-0.07 °C	1.61 °C	0.4 °C	0.03 °C	0.35 °C
O=C(Cc1ccc(-c2ccc(OCCN3CCOCC3)cc2)cn1)NCc1ccccc1	0.29 °C	-0.23 °C	-0.03 °C	-0.06 °C	0.06 °C	0.58 °C	-1.02 °C	0.31 °C	0.06 °C	-0.13 °C
Cc1cn(-c2cc(NC(=O)c3ccc(C)c(Nc4nccc(-c5cccnc5)n4)c3)cc(C(F)(F)F)c2)cn1 [Nilotinib (AMN-107)]	1.05 °C	0.56 °C	0.78 °C	-0.11 °C	0.32 °C	0.28 °C	0.67 °C	0.45 °C	0.48 °C	-0.02 °C
Nc1nc(Nc2ccc(S(N)(=O)=O)cc2)nn1C(=O)c1c(F)cccc1F	4.86 °C	1.06 °C	0.71 °C	0.59 °C	5.95 °C	1.73 °C	4.79 °C	5.9 °C	0.49 °C	5.43 °C
O=C1Cc2c([nH]c3ccc(Br)cc23)-c2ccccc2N1 [Kenpaullone]	1.3 °C	3.93 °C	3.23 °C	1.78 °C	7.46 °C	1.74 °C	2.16 °C	3.44 °C	0.72 °C	5.21 °C
NC(=O)c1ccc(N(C(N)=O)c2c(F)cccc2F)nc1-c1ccc(F)cc1F	0.34 °C	0.53 °C	0.19 °C	-0.47 °C	-0.12 °C	0.57 °C	-1.78 °C	0.07 °C	0.14 °C	-0.21 °C
CN1CCN(c2nc(C3=C(c4c[nH]c5ccccc45)C(=O)NC3=O)c3ccccc3n2)CC1 [Sotrastaurin]	0.84 °C	3.23 °C	0.77 °C	0.15 °C	3.2 °C	2.53 °C	3.02 °C	2.55 °C	0.38 °C	-0.06 °C
CSc1cccc(Nc2ncc3cc(-c4c(Cl)cccc4Cl)c(=O)n(C)c3n2)c1	0.57 °C	0.56 °C	1.7 °C	0.31 °C	0.06 °C	0.55 °C	-0.21 °C	0.12 °C	0.18 °C	0.18 °C
Cc1cc(O)c(-c2ccc([C@@H](C)CN)cc2)c2c1[nH]c(=O)c1sccc12 [OTS514 hydrochloride]	0.18 °C	0.75 °C	1.18 °C	0.58 °C	5.36 °C	1.5 °C	0.36 °C	1.38 °C	-0.1 °C	1.82 °C
CN1CCC(CNc2ccc3ncc(-c4cccc(OC(F)(F)F)c4)n3n2)CC1 [SGI-1776 free base]	0.34 °C	4.11 °C	3.96 °C	0.13 °C	0.51 °C	2.41 °C	0.68 °C	0.82 °C	0.07 °C	3.81 °C
C[C@H]1[C@H](C)CC[C@]2(C(=O)O)CC[C@]3(C)C(=CC[C@@H]4[C@@]5(C)C[C@@H](O)[C@H](O)[C@@](C)(CO)[C@@H]5CC[C@]43C)[C@H]12 [Asiatic Acid]	0.45 °C	-0.18 °C	0.15 °C	1.17 °C	0.23 °C	0.75 °C	0.1 °C	0.45 °C	0.17 °C	0.2 °C
CCCCNc1ncc2c(-c3ccc(CN4CCN(C)CC4)cc3)cn([C@H]3CC[C@H](O)CC3)c2n1	5.57 °C	6.91 °C	0.53 °C	-0.91 °C	2.44 °C	2.55 °C	7.19 °C	3.3 °C	0.81 °C	9.81 °C
O=c1cc(-c2cccc3c2Sc2ccccc2S3)oc(N2CCOCC2)c1	0.6 °C	-5.37 °C	1.94 °C	0.13 °C	2.44 °C	0.44 °C	0.29 °C	2.17 °C	-0.12 °C	-0.44 °C
COc1cc2ccc(=O)oc2cc1O [Scopoletin]	-0.07 °C	0.35 °C	0.25 °C	-0.08 °C	0.39 °C	0.11 °C	-0.27 °C	-0.08 °C	0.18 °C	0.81 °C
CN1CCN(c2ccc(C(=O)Nc3n[nH]c4ccc(Cc5cc(F)cc(F)c5)cc34)c(NC3CCOCC3)c2)CC1 [Entrectinib (RXDX-101)]	2.21 °C	2.9 °C	4.99 °C	-0.49 °C	0.18 °C	1.51 °C	3.51 °C	5.48 °C	0.15 °C	0.2 °C
CCn1c(=O)c(-c2ccc(Cl)cc2Cl)cc2cnc(Nc3ccc(N4CCNCC4)c(F)c3)nc21	5.82 °C	1.71 °C	7.68 °C	0.11 °C	3.38 °C	0.97 °C	5.06 °C	2.05 °C	-0.48 °C	5.06 °C
